Laboratory results reported in PubChem BioAssay AID1117319 (Southern Research Institute, 2015).
About 1,500 (0.58%) of roughly 260,000 compounds were called active. Another 5% or so got no clear call; they are omitted.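 How the source made its calls: active means inhibition above a set limit at one or more doses, reproduced on every date tested; inconclusive means results disagree between test dates, or hit never tested in dose response; inactive means the rest.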 A selection follows. Potency and affinity values are given separately.

Target: Virion infectivity factor (Human immunodeficiency virus type 1 group M subtype B (isolate BH10)) + Virion infectivity factor (Human immunodeficiency virus type 1 group M subtype B (isolate BRU/LAI)) + Virion infectivity factor (Human immunodeficiency virus type 1 group M subtype B (isolate PCV12)) + Virion infectivity factor (Human immunodeficiency virus type 1 group M subtype B (isolate HXB2)) + DNA dC->dU-editing enzyme APOBEC-3G (Homo sapiens) (UniProt P69720+P69721+P69722+P69723+Q9HC16)
Assay: inhibitors of Vif binding to APOBEC3G peptide, primary screen, biochemical, TR-FRET, GST-Vif 1-94, biotin-A3G peptide, dose response retest (AID 1117319);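 further: Vif residues 1-94 fused to GST binding biotinylated APOBEC3G peptide 110-148; 0% = full assay without inhibitor and 100% = GST in place of GST-Vif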
Conditions: hits give high values

inhibition, inactive:
CC1CC(C)(C)NC(=S)N1CCCC(=O)Nc1ccc(Br)cc1 (stereo not given) -9.53%, O=C(NC1CCCCC1)C12CC3CC(CC(Cl)(C3)C1)C2 9.37%, COc1ccc(O)c(CN2CC3CCC(CC3)C2)c1 4.35%, COc1ccc(N2CCN(C(=O)COC(=O)CNC(=O)c3ccccc3)CC2)cc1 3.12%, CC1(C)NC(=O)N(CC(=O)NNC(=O)c2ccccc2F)C1=O -5.82%, FC(F)(F)c1cnc(N2CCN(C(=S)NCc3ccccc3)CC2)c(Cl)c1 -5.24%, COc1cc2[nH]c3c(=O)n(N)c(=O)[nH]c3c2cc1OC -6%, O=[N+]([O-])c1ccccc1S(=O)(=O)Nc1ncccn1 5.53%, O=[N+]([O-])c1ccccc1S(=O)(=O)NC1CCCCCCC1 8.73%, CCN(C(=O)COC(=O)c1oc2ccc(OC)cc2c1C)C1CCCCC1 -5.77%, CC1CCCN(C(=O)NC(=O)c2ccc(Cl)cc2)C1 (stereo not given) -0.86%, Cc1ccc(NC(=O)CCNS(=O)(=O)c2cc(Br)cnc2N)cc1Cl 5.11%, Cc1cc(C)cc(NC(=O)CCNS(=O)(=O)c2cc(Br)cnc2N)c1 -18.9%, O=C(COC(=O)CCCSc1nc2ccccc2[nH]1)Nc1cccc(F)c1 -3.43%, COC(=O)c1ccc(Cn2nnc3ccccc32)cc1 26.1%, Cc1ccc(S(=O)(=O)N2C(=O)CCC2C(N)=O)cc1 (stereo not given) -11.2%, O=C(C1CCCO1)N1CCC(O)(c2ccccc2)CC1 (stereo not given) -9.62%, O=C(C1CCCO1)N1CCN(C(=S)NC2CC2)CC1 (stereo not given) -5.45%, Cc1c(C)c(C)c(CN2CCSCC2)c(C)c1C 21.2%, CC(C)CN(C(=O)CN1CCN(c2ccc([N+](=O)[O-])cc2)CC1)c1c(N)n(CC(C)C)c(=O)[nH]c1=O 13.2%, CCN(C(=O)CN1CCN(c2ccccc2)CC1)c1c(N)n(Cc2ccccc2)c(=O)[nH]c1=O -6.89%, CCN(C(=O)CN1CCN(c2ccc(OC)cc2)CC1)c1c(N)n(Cc2ccccc2)c(=O)[nH]c1=O 20.7%, CC(=O)c1ccc(N2CCN(CC(=O)N(CC(C)C)c3c(N)n(CC(C)C)c(=O)[nH]c3=O)CC2)cc1 19.2%, Cc1cc(C(C)(C)C)oc1C(=O)N(CC(=O)NC1CCCC1)Cc1ccc(F)cc1 0.27%, CCOC(=O)C1(Cc2cccc(F)c2)CCN(Cc2ccon2)CC1 -4.55%
